Several values for one entry are separate records, joined by “and”; a condition that tells them apart may be missing. Equal entries are not always repeated. Results filed as inconclusive are left out. Activity calls are given as the source filed them. Unless noted, the call rests on the fitted dose curve; in most records, active means well fitted curve in the direction sought with a large enough effect; inconclusive means small, poorly fitted or top-dose-only effect, or another doubt; inactive means no such curve, though single readings can be large; an effect the other way counts as inactive or inconclusive.

The values that follow come from PubChem BioAssay (NCATS).

The target of assay [1] is Peroxisome proliferator-activated receptor gamma (Homo sapiens) (UniProt P37231). The assay is described as follows: qHTS assay for small molecule antagonists of peroxisome proliferator-activated receptor gamma signaling (AID 588537; active means well fitted inhibition curve with a large enough effect in the signal ratio, with a control signal flat, not every such curve was filed as active; the % refers to the signal ratio;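 further: reporter cells co-stimulated with 50 nM rosiglitazone agonist during compound treatment; % of control where 0% means no effect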). In short, it runs like this: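 We seeded GeneBLAzer HEK293 reporter cells at 3000 per well, allowed 6-6.5 h attachment at 37 C, then co-treated with test compound titrations and 50 nM rosiglitazone overnight (16 h). Inhibition was quantified from 460/530 nm emission ratios.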
Sequence of Peroxisome proliferator-activated receptor gamma (Homo sapiens) (P37231 whole entry, looked up): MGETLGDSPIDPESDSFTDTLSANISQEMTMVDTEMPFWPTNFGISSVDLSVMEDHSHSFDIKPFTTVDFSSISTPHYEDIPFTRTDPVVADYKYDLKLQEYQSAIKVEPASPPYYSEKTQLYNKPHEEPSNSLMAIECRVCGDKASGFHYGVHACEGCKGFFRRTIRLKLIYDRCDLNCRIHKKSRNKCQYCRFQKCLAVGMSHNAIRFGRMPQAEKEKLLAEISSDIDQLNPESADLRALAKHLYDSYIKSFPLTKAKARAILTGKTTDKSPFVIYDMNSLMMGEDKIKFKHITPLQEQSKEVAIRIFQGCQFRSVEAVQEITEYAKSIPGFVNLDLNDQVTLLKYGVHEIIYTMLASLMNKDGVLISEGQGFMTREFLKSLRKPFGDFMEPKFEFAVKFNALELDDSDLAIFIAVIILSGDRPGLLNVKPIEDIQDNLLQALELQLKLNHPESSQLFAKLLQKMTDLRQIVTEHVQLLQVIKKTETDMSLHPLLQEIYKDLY
Background: Quantitative high-throughput screening tests each substance at several concentrations.

Assay [2] deals with Vitamin D3 receptor (Homo sapiens) (UniProt P11473). The experiment in a line: qHTS assay for small molecule antagonists of vitamin D receptor signaling (AID 588541; calls by dose curve;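 further: receptor activated by calcitriol during compound treatment; series mostly up to about 77 µM; on the % scale 0 is the no-effect control and ±100 the full control effect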). Summed up:
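VDR-UAS-bla HEK293T cells (2000/well, 2% charcoal-stripped FBS) were treated with titrated compounds plus 1-alpha,25-dihydroxyvitamin D3 (50 nM or 3 nM final) for 16 h at 37 C. CCF4 beta-lactamase fluorescence was read; Hill fits gave IC50.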

The target is the same in assay [3]. The experiment in a line: qHTS assay for small molecule agonists of vitamin D receptor signaling (AID 588543; calls by dose curve;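 further: 0% = DMSO basal and 100% = reference agonist control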). In short, it runs like this:
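Agonist-mode beta-lactamase reporter: HEK293T VDR-UAS-bla cells in charcoal-stripped 2% FBS, compound series 16 h 37 C, CCF4 2 h RT. EC50 from Hill fit, scaled against DMSO and 50 nM calcitriol control.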

The target in assay [4] is Thyroid hormone receptor beta (Homo sapiens) (UniProt P10828). The assay is described as follows: qHTS assay for small molecule agonists of thyroid hormone receptor beta signaling (AID 588545; calls by dose curve;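 further: 0% = DMSO only and 100% = 10 nM T3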). Summed up:
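TR-UAS-bla-GripTite HEK 293 cells in medium with 2% charcoal/dextran FBS, 0.1 mM NEAA and 1 mM sodium pyruvate were treated with titrated compounds for 18 hrs at 37 C. Beta-lactamase reporter was read with CCF4 dye (ex 405, em 460/530 nm); EC50 from Hill fits.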

Assay [5] shares this target. The experiment in a line: qHTS assay for small molecule antagonists of thyroid hormone receptor beta signaling (AID 588547; active means well fitted inhibition curve with a large enough effect in the signal ratio, with a control signal flat, not every such curve was filed as active; the % refers to the signal ratio;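 further: cells stimulated with 0.4 nM T3 agonist during compound exposure; series mostly up to about 77 µM; on the % scale 0 is the no-effect control and ±100 the full control effect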). Particulars: TR-UAS-bla HEK293, beta-lactamase ratio, antagonist mode, 18 h. Summed up: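 TR-UAS-bla GripTite HEK293 cells in 2% charcoal/dextran FBS medium were preincubated 4 h at 37 C, given compound (0.59 nM to 92 uM) plus 0.4 nM T3 (final) for 18 h, then CCF4 for 2 h at RT; Hill fit gave IC50.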

The target of assay [6] is Voltage-gated inwardly rectifying potassium channel KCNH2 (Homo sapiens) (UniProt Q12809). The assay is described as follows: qHTS Assay for Small Molecule Inhibitors of the Human hERG Channel Activity (AID 588834).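 Further: lower thallium flux fluorescence means stronger hERG block; nearly all actives have a fitted effect of over 50% in size.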 Further: potency means the concentration at half of the fitted maximal effect. Summed up: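 Kinetic FDSS fluorescence; U2OS + hERG BacMam (~100 virus particles/cell); FluxOR Tl+ flux; ~10 min cpd; AC50 (Hill).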
Sequence of Voltage-gated inwardly rectifying potassium channel KCNH2 (Homo sapiens) (Q12809 whole entry, looked up): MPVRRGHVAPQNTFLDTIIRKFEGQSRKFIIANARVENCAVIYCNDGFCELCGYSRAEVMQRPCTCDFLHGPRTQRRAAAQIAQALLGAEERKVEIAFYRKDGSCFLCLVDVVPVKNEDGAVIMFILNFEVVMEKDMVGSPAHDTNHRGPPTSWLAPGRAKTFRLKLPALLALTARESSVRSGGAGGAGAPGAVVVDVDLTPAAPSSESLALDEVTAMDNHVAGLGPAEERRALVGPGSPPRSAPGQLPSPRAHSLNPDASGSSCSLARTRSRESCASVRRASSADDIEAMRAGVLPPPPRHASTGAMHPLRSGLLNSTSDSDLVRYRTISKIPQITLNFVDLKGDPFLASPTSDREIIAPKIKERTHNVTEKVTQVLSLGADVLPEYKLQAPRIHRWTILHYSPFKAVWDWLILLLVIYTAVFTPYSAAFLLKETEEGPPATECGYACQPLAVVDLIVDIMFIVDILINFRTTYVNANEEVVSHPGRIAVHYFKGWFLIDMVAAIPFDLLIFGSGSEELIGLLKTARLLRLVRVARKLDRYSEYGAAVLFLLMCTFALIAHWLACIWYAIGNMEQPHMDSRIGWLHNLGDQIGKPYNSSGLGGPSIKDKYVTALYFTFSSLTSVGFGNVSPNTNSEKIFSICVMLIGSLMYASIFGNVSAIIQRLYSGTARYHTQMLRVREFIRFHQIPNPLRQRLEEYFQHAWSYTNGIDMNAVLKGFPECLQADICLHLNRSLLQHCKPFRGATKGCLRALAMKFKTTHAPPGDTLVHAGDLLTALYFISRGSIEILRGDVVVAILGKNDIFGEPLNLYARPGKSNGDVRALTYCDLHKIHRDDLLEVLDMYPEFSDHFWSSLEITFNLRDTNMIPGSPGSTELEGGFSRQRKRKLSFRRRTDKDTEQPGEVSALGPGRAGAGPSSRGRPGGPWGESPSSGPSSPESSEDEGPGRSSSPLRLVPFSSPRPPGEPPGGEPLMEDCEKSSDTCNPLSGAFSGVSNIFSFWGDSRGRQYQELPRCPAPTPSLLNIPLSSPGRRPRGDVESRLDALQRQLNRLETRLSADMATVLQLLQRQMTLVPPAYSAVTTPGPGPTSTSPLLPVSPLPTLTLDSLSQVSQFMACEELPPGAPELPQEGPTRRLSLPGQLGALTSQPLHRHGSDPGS
For assay [7], the target named is Luciferin 4-monooxygenase (Photinus pyralis) (UniProt P08659). The experiment in a line: Biochemical firefly luciferase enzyme assay for NPC (AID 624030).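 Further: purified P. pyralis luciferase at 10 nM with luciferin and ATP substrate; series mostly up to about 59 µM; 0% = DMSO and -100% = full luciferase inhibition by PTC124 control; nearly all actives have a fitted effect of over 70% in size.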 In short, it runs like this: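 Counter-screen for direct inhibition of the luciferase enzyme by approved-drug library compounds, run at 10 nM enzyme in 50 mM Tris acetate (final). Luminescence was read within 5 min of enzyme-buffer addition and normalized to PTC124 versus DMSO (0%).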
Sequence of Luciferin 4-monooxygenase (Photinus pyralis) (P08659 whole entry, looked up): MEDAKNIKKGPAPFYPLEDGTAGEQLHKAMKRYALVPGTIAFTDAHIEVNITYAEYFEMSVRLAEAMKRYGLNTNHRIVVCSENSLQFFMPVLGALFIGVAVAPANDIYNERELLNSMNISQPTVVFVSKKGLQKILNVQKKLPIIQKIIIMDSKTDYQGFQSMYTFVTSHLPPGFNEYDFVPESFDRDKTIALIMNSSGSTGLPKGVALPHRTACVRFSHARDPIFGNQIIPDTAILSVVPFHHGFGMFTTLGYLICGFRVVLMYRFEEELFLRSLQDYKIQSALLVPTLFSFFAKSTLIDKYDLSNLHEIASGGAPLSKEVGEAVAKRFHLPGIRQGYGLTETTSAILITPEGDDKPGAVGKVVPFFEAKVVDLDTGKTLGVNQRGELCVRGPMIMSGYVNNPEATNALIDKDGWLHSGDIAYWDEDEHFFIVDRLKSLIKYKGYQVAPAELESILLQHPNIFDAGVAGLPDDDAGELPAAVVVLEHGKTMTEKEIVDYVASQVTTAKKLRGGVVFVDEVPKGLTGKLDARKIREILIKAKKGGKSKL

Assay [8] is described as follows: S16 Schwann cell viability assay (CellTiter-Glo assay) (AID 624031).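 Further: cellular ATP luminescence as a viability measure; series mostly up to about 58 µM; plate controls were DMSO-treated cells for no effect and cell-free wells for full effect; nearly all actives have a fitted effect of over 70% in size.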 Summed up: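 Native S16 rat Schwann cells, 500-750 cells/well in DMEM with 10% FBS, dosed with compound after overnight culture and incubated 24h at 37 degree Celsius/5% CO2. Viability by CellTiter-Glo luminescence; % activity normalized to no-cell wells and DMSO-treated cells.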
Assay [9] can be described thus: S16 Schwann cell PMP22 intronic element firefly luciferase assay (AID 624032). Further: nearly all actives have a fitted effect of over 30% in size. Further: potency means the concentration at half of the fitted maximal effect. In short, it runs like this: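 Rat S16 Schwann cells stably carrying a PMP22 intronic element-driven Fluc reporter were seeded overnight, then exposed to compounds for 24 h at 37 °C. Luminescence was normalized to PTC124 (positive control) and DMSO (0% activity).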
For assay [10], the target named is Peroxisome proliferator-activated receptor gamma (Homo sapiens) (UniProt P37231). The experiment in a line: qHTS assay for small molecule agonists of peroxisome proliferator-activated receptor gamma signaling (AID 588536; active means well fitted curve in the direction sought with a large enough effect in the signal ratio, with a control signal flat, not every such curve was filed as active; the % refers to the signal ratio;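 further: 0% = DMSO basal wells and 100% = rosiglitazone at 2 µM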). In short, it runs like this: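 Ratiometric blue/green fluorescence (405 nm excitation; 460 and 530 nm emission) from CCF4-loaded HEK293 reporter cells serves as signal. Exposure to test compounds lasts 16 h at 37 C in medium containing 1% charcoal/dextran-treated serum.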

Assay [11] can be described thus: qHTS assay for small molecule agonists of retinoid X receptor alpha signaling (AID 588544; calls by dose curve). Particulars: HEK293T RXRa-UAS-bla, beta-lactamase reporter, 18 h; 530 nm emission.
The target in assay [12] is Retinoic acid receptor RXR-alpha (Homo sapiens) (UniProt P19793). The assay is described as above.
Sequence of Retinoic acid receptor RXR-alpha (Homo sapiens) (P19793 whole entry, looked up): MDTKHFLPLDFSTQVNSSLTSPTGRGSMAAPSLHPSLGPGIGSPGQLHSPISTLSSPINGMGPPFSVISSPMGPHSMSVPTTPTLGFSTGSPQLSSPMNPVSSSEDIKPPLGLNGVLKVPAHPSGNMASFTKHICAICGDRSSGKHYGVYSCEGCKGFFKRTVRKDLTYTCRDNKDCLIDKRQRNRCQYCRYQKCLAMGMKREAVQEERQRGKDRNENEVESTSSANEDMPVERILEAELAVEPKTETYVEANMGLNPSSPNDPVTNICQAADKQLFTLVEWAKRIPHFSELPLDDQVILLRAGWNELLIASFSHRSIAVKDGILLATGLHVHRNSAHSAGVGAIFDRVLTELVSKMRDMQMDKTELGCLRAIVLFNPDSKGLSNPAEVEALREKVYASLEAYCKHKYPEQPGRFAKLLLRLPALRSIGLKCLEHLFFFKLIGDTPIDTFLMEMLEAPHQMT
The nature of assay [13]: qHTS assay for small molecule antagonists of retinoid X receptor alpha signaling (AID 588546; active means well fitted inhibition curve with a large enough effect in the signal ratio, with a control signal flat, not every such curve was filed as active; the % refers to the signal ratio;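 further: cells stimulated with 9-cis-retinoic acid as agonist; on the % scale 0 is the no-effect control and ±100 the full control effect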). Particulars: HEK293T RXRa-UAS-bla, beta-lactamase ratio, antagonist mode; measured here: W530 green channel, cytotoxicity proxy. Summed up: (§1)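 Beta-lactamase reporter inhibition, read as CCF4 fluorescence ratio (ex 405, em 460/530 nm) after 2 h at RT. HEK293T UAS-bla cells, 2500/well, were stimulated with 9-cis-RA at 500 or 100 nM final alongside test compound for 18 h at 37 C.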

The target of assay [14] is Retinoic acid receptor RXR-alpha (Homo sapiens) (UniProt P19793). The description is as above. Particulars: HEK293T RXRa-UAS-bla, beta-lactamase ratio, antagonist mode. Summed up: as §1
Assay [15] addresses Peroxisome proliferator-activated receptor delta (Homo sapiens) (UniProt Q03181). The assay is described as follows: qHTS assay for small molecule antagonists of peroxisome proliferator-activated receptor delta signaling (AID 588535; active means well fitted inhibition curve with a large enough effect in the signal ratio, with a control signal flat, not every such curve was filed as active; the % refers to the signal ratio). Summed up: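 Reporter: UAS-bla under PPAR-delta response element, HEK293T host. Medium: 2% charcoal/dextran FBS. Dosing: titration, 18 hrs, 37 C. Detection: CCF4, 2 hrs RT, 405 ex/460 and 530 em.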

The nature of assay [16]: S16 Schwann cell PMP22 intronic element beta-lactamase assay (AID 624044; calls by dose curve; further: potency means the concentration at half of the fitted maximal effect; nearly all actives have a fitted effect of over 15% in size). Summed up:
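Rat S16 Schwann cells with beta-Lac driven by a PMP22 intronic element, compound-treated 24 h at 37 °C. LiveBLAzer FRET B/G read: 460 nm normalized to potassium clavulanate vs DMSO; 535 nm FRET as viability; concentration-effect curves classified.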

Sequence of Thyroid hormone receptor beta (Homo sapiens) (P10828 whole entry, looked up): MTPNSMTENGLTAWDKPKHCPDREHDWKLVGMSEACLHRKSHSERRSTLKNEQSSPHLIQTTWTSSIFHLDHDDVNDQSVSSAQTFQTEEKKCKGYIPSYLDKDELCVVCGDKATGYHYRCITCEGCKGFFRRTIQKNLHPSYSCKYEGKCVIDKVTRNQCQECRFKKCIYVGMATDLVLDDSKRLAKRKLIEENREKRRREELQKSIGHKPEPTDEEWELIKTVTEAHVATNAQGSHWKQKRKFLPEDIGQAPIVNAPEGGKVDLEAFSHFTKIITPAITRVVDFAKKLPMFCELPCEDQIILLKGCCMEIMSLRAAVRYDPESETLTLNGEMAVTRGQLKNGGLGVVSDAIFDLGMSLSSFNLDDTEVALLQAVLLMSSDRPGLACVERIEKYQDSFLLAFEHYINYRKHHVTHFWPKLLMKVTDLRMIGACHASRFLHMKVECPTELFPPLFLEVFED
Sequence of Peroxisome proliferator-activated receptor delta (Homo sapiens) (Q03181 whole entry, looked up): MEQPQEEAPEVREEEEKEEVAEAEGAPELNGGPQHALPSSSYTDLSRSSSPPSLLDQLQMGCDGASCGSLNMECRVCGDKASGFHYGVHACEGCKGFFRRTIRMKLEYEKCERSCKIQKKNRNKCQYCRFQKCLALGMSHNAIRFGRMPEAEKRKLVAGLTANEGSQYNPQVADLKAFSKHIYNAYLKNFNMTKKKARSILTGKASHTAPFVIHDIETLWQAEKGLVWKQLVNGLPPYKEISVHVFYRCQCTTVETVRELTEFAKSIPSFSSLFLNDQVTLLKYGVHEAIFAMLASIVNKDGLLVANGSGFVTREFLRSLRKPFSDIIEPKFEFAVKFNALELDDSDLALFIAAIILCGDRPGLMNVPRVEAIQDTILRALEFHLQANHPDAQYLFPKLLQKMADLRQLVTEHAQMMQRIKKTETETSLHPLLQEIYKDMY
Sequence of Vitamin D3 receptor (Homo sapiens) (P11473 whole entry, looked up): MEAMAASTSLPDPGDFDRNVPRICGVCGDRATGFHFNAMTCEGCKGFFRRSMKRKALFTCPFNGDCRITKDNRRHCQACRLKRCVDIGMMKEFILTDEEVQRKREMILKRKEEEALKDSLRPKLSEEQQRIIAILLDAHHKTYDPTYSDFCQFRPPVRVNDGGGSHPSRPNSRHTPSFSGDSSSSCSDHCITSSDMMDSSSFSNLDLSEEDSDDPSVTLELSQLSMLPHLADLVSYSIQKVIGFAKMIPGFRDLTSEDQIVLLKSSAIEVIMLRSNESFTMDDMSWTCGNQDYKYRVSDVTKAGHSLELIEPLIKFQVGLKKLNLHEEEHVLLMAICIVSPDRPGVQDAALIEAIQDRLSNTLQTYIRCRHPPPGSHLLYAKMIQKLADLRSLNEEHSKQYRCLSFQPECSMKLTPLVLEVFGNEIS

Turning to `CC(C)(C)CC(C)(C)c1ccc(O)c(-n2nc3ccccc3n2)c1`, the Potency result in assay [1], in assay [2], in assay [6], in assay [7], in [8] and in [9] was “inactive” throughout. For the same compound, the outcome in [3] and in assay [4] was inactive. In addition, the activity change % (negative = inhibition) in assay [5] was -12.9% (inactive).
Turning to `CC1(C)OC[C@@H]2O[C@@]3(C(=O)O)OC(C)(C)O[C@H]3[C@@H]2O1`, the outcome in assay [10], in assay [3], in assay [12] and in assay [4] was inactive. Further, the Potency result in assay [1], in assay [2] and in assay [6] was “inactive” in each case. The max response in assay [11] is 0.747%; in [13], -2.62%; in assay [14], 1.08% (inactive). The activity change % (negative = inhibition) in assay [5] is -3.12% (inactive).
`COc1ccc(C(=O)c2ccccc2)c(O)c1`: the result in [15], in [10] and in assay [4] was inactive. Further, the Potency entry in [1], in assay [8] and in assay [9] was “inactive” each time. Also, the max response is 4.73% and -13.9% in assay [13]; -9.82% (inactive) and -18.3% (inactive) in assay [14]. The activity change % (negative = inhibition) in assay [5] is -24% (inactive) and 5.53% (inactive). Further, in [6], the Potency is 35500 nM (active).
As for `CCCCCCCC/C=C\CCCCCCCCN`, the result in assay [15], in assay [3], in [12] and in assay [4] was inactive. Further, the Potency result in assay [2], in [6], in assay [7], in assay [8] and in assay [9] was “inactive” each time. Moreover, the max response is -3% in assay [11], 0.483% in assay [13] and 8.18% (inactive) in assay [14]. In assay [5], the activity change % (negative = inhibition) was -4.57% (inactive).
With `CCOc1ccc(NC(C)=O)cc1`, the call in assay [10], in [3], in [12] and in assay [4] was inactive. Further, the Potency result in [1], in assay [2], in [6], in [7], in [8] and in assay [9] was “inactive” throughout. In addition, the max response in assay [11] is 2.99% and -14.4%; in [13], -2.9% and -4.43%; in assay [14] it was -12.1% (inactive) and 5.41% (inactive). Moreover, the activity change % (negative = inhibition) in [5] is 4.97% (inactive).
With `C=C[C@@]1(C)CC(=O)[C@]2(O)[C@@]3(C)[C@@H](O)CCC(C)(C)[C@@H]3[C@H](O)[C@H](OC(C)=O)[C@@]2(C)O1`, the Potency result in assay [1], in assay [2], in [6] and in assay [7] was “inactive” in each case. For the same compound, the compound was classed as inactive in [3] and in [4]. In assay [5], the activity change % (negative = inhibition) was 10.4% (inactive). The Potency in [9] is 361 nM (active); in [16], 707 nM (active).
On to `CC(C)Cn1cnc2c1c(=O)n(C)c(=O)n2C`, for which the Potency entry in assay [7] was “inactive”.
Consider `CC(C)CCCC(C)N` (stereo unspecified), for which the Potency result in [6], in assay [7], in [8] and in assay [9] was “inactive” each time.
Take `O=C(O)Cc1csc(-c2ccc(Cl)cc2)n1`: the Potency entry in assay [6], in assay [7] and in [8] was “inactive” each time.
For the compound `CCc1nn(CCCN2CCN(c3cccc(Cl)c3)CC2)c(=O)n1CCOc1ccccc1`, in [6], the Potency is 1000 nM (active). The Potency entry in assay [7] is “inactive”.
